The text below walks through data of PubChem BioAssay (NCI).

This is part of a sample that, as a whole, favours compounds with a hit. Of some 79,000 tested, about 15% had one in any assay. A number with no mark means an inactive call. The source made the active and inactive calls. Rule as the data show it: active = growth inhibition above about 70%; inactive = the rest.

Assay [1] is described as follows: NCI Yeast Anticancer Drug Screen. Data for the rad50 strain (AID 155).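 Also: 0% = growth of vehicle-only cultures of the same strain.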 The conditions noted are these: S. cerevisiae rad50 strain growth inhibition, active compounds read high. In outline: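 A DNA repair-deficient yeast mutant serves as the test organism; compound-induced growth inhibition is calculated against vehicle-treated cells.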
The nature of assay [2]: NCI Yeast Anticancer Drug Screen. Data for the mec2-1 strain (AID 157). The conditions noted are these: S. cerevisiae mec2-1 strain, active compounds read high. A digest of the protocol:
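Mutant yeast (mec2-1) grown with compound; growth inhibition relative to vehicle control reported.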

Assay [3] in a line: NCI Yeast Anticancer Drug Screen. Data for the sgs1 mgt1 strain (AID 161).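 Also: 0% = growth of cultures given vehicle only.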 The conditions noted are these: S. cerevisiae sgs1 mgt1 strain, active compounds read high. In outline:
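Growth of a repair-deficient yeast mutant was monitored after compound treatment and expressed as inhibition relative to vehicle-treated cultures.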

Assay [4] in a line: NCI Yeast Anticancer Drug Screen. Data for the cln2 rad14 strain (AID 165).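 Also: 0% = growth equal to vehicle treated cultures.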 Particulars: S. cerevisiae cln2 rad14 strain, active compounds read high. A digest of the protocol:
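Readout is yeast growth inhibition versus vehicle-treated controls, using a strain with cln2 and rad14 alterations exposed to compound.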

Assay [5] is described as follows: NCI Yeast Anticancer Drug Screen. Data for the bub3 strain (AID 167). The conditions noted are these: S. cerevisiae bub3 mutant strain, active compounds read high. A digest of the protocol:
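Inhibition values come from growth of compound-treated mutant yeast normalised to vehicle-treated controls.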

A short description of assay [6]: NCI Yeast Anticancer Drug Screen. Data for the mlh1 rad18 strain (AID 175). The conditions noted are these: S. cerevisiae mlh1 rad18 strain growth inhibition, active compounds read high. A digest of the protocol:
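Genetically defined yeast (DNA repair-deficient) exposed to compounds; growth inhibition determined relative to vehicle.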

The mark [7] stands for this setting: at 5.0 µM (retest, dose inferred, filed as 0.5).
The mark [8] stands for this setting: at 50.0 µM (retest, dose inferred, filed as 5.0).

With `CN(C)c1ccc2c(c1)N(C)c1ccccc1C2(Cl)c1ccccc1` (configuration not stated), the growth inhibition in assay [1] (setting [7]) was 96% (active); in assay [1] (setting [8]), 99% (active); in assay [1] (at 50.0 µM) it was 99.2% (active); in assay [2] (setting [7]) it was 99% (active); in assay [2] (setting [8]), 100% (active); in assay [2] (at 50.0 µM) it was 99.5% (active). The growth inhibition in assay [3] (setting [7]) is 90% (active); in assay [3] (setting [8]), 99% (active); in assay [3] (at 50.0 µM) it was 99.3% (active); in assay [4] (setting [7]), 70% (active); in assay [4] (setting [8]), 98% (active); in assay [4] (at 50.0 µM) it was 99.2% (active). Further, the growth inhibition was 89% (active) in assay [5] (setting [7]); 99% (active) in assay [5] (setting [8]); 99.3% (active) in assay [5] (at 50.0 µM); 95% (active) in assay [6] (setting [7]); 99% (active) in assay [6] (setting [8]); 99.4% (active) in assay [6] (at 50.0 µM).
On to `COc1c(I)cc(I)c(O)c1I`, for which the growth inhibition is 6% in assay [1] (setting [7]); 39% in assay [1] (setting [8]); 94.4% (active) in assay [1] (at 50.0 µM); 10% in assay [2] (setting [7]); 80% (active) in assay [2] (setting [8]); 93.8% (active) in assay [2] (at 50.0 µM). For the same molecule, the growth inhibition was 7% in assay [3] (setting [7]); 64% in assay [3] (setting [8]); 91% (active) in assay [3] (at 50.0 µM); 10% in assay [4] (setting [7]); 36% in assay [4] (setting [8]); 88.1% (active) in assay [4] (at 50.0 µM). Further, the growth inhibition in assay [5] (setting [7]) is 3%; in assay [5] (setting [8]) it was 36%; in assay [5] (at 50.0 µM) it was 69.9%; in assay [6] (setting [7]), 9%; in assay [6] (setting [8]), 77% (active); in assay [6] (at 50.0 µM), 94.2% (active).
For the molecule `O=C1C=CC(=O)c2c(O)c(N3CCN(CCOCCO)CC3)c(Br)c(O)c21`, the growth inhibition in assay [1] (setting [7]) is 15%; in assay [1] (setting [8]), 96% (active); in assay [1] (at 50.0 µM), 88.3% (active); in assay [2] (setting [7]), 13%; in assay [2] (setting [8]), 98% (active); in assay [2] (at 50.0 µM), 88.6% (active). The growth inhibition in assay [3] (setting [7]) is 18%; in assay [3] (setting [8]), 97% (active); in assay [3] (at 50.0 µM) it was 89.7% (active); in assay [4] (setting [7]), 17%; in assay [4] (setting [8]), 96% (active); in assay [4] (at 50.0 µM) it was 86.4% (active). For the same molecule, the growth inhibition was 25% in assay [5] (setting [7]); 96% (active) in assay [5] (setting [8]); 85.9% (active) in assay [5] (at 50.0 µM); 16% in assay [6] (setting [7]); 98% (active) in assay [6] (setting [8]); 86.5% (active) in assay [6] (at 50.0 µM).
Turning to `Fc1cccc2c1cc1ccc3cccc4ccc2c1c34`, the growth inhibition was -1% in assay [1] (setting [7]); -11% in assay [1] (setting [8]); 89.2% (active) in assay [1] (at 50.0 µM); 0% in assay [2] (setting [7]); -6% in assay [2] (setting [8]); 40.4% in assay [2] (at 50.0 µM). Moreover, the growth inhibition is -5% in assay [3] (setting [7]); -14% in assay [3] (setting [8]); 83.5% (active) in assay [3] (at 50.0 µM); -3% in assay [4] (setting [7]); -4% in assay [4] (setting [8]); 61.7% in assay [4] (at 50.0 µM). For the same molecule, the growth inhibition in assay [5] (setting [7]) is 0%; in assay [5] (setting [8]) it was -6%; in assay [5] (at 50.0 µM), 87.5% (active); in assay [6] (setting [7]), -5%; in assay [6] (setting [8]) it was -6%; in assay [6] (at 50.0 µM), 91.2% (active).
Take `Clc1ccc(OCCC(Cn2ccnc2)c2ccc(Cl)cc2Cl)c(Cl)c1` (configuration not stated): the growth inhibition is 94% (active) in assay [1] (setting [7]); 98% (active) in assay [1] (setting [8]); 66% in assay [1] (at 50.0 µM); 91% (active) in assay [2] (setting [7]); 99% (active) in assay [2] (setting [8]); 55.9% in assay [2] (at 50.0 µM). Also, the growth inhibition in assay [3] (setting [7]) is 94% (active); in assay [3] (setting [8]) it was 98% (active); in assay [3] (at 50.0 µM), 58.2%; in assay [4] (setting [7]), 86% (active); in assay [4] (setting [8]), 97% (active); in assay [4] (at 50.0 µM), 64%. For the same molecule, the growth inhibition in assay [5] (setting [7]) was 93% (active); in assay [5] (setting [8]), 98% (active); in assay [5] (at 50.0 µM), 48.1%; in assay [6] (setting [7]), 90% (active); in assay [6] (setting [8]) it was 98% (active); in assay [6] (at 50.0 µM), 55.7%.
As to `O=C1c2cc(O)ccc2C(=O)c2c1ccc(O)c2O`, the growth inhibition in assay [1] (setting [7]) is 11%; in assay [1] (setting [8]), 98% (active); in assay [1] (at 50.0 µM), 98.7% (active); in assay [2] (setting [7]), 14%; in assay [2] (setting [8]), 99% (active); in assay [2] (at 50.0 µM), 97.2% (active). Further, the growth inhibition in assay [3] (setting [7]) is 12%; in assay [3] (setting [8]), 98% (active); in assay [3] (at 50.0 µM) it was 96.5% (active); in assay [4] (setting [7]), 12%; in assay [4] (setting [8]), 97% (active); in assay [4] (at 50.0 µM) it was 90.7% (active). For the same molecule, the growth inhibition is 4% in assay [5] (setting [7]); 98% (active) in assay [5] (setting [8]); 97.8% (active) in assay [5] (at 50.0 µM); 4% in assay [6] (setting [7]); 99% (active) in assay [6] (setting [8]); 98.2% (active) in assay [6] (at 50.0 µM).
Consider `O=C(NO)C(=O)Nc1cc(Cl)ccc1Cl`, for which the growth inhibition in assay [1] (setting [7]) was 7%; in assay [1] (setting [8]), 57%; in assay [1] (at 50.0 µM), 86.8% (active); in assay [2] (setting [7]) it was -8%; in assay [2] (setting [8]) it was 90% (active); in assay [2] (at 50.0 µM), 73% (active). In addition, the growth inhibition was -3% in assay [3] (setting [7]); 89% (active) in assay [3] (setting [8]); 79.8% (active) in assay [3] (at 50.0 µM); 2% in assay [4] (setting [7]); 94% (active) in assay [4] (setting [8]); 74.5% (active) in assay [4] (at 50.0 µM). The growth inhibition in assay [5] (setting [7]) was -28%; in assay [5] (setting [8]), 94% (active); in assay [5] (at 50.0 µM), 85.9% (active); in assay [6] (setting [7]) it was -2%; in assay [6] (setting [8]), 94% (active); in assay [6] (at 50.0 µM), 77.7% (active).
`O=C(O)Cc1ccc2c3c(cccc13)CC2`: the growth inhibition in assay [1] (setting [7]) is 44%; in assay [1] (setting [8]), 90% (active); in assay [1] (at 50.0 µM) it was 88.1% (active); in assay [2] (setting [7]) it was 12%; in assay [2] (setting [8]), 94% (active); in assay [2] (at 50.0 µM), 91.8% (active). For the same molecule, the growth inhibition was 20% in assay [3] (setting [7]); 78% (active) in assay [3] (setting [8]); 91.2% (active) in assay [3] (at 50.0 µM); 23% in assay [4] (setting [7]); 77% (active) in assay [4] (setting [8]); 90.2% (active) in assay [4] (at 50.0 µM). For the same molecule, the growth inhibition in assay [5] (setting [7]) was 16%; in assay [5] (setting [8]), 86% (active); in assay [5] (at 50.0 µM), 92.2% (active); in assay [6] (setting [7]) it was 27%; in assay [6] (setting [8]) it was 91% (active); in assay [6] (at 50.0 µM), 92.8% (active).
Turning to `Cc1[nH]nc(C(=O)N(C)C)c1N=NN(C)C`, the growth inhibition was -61% in assay [1] (setting [7]); 93% (active) in assay [1] (setting [8]); 97.8% (active) in assay [1] (at 50.0 µM); -44% in assay [2] (setting [7]); 91% (active) in assay [2] (setting [8]); 88.8% (active) in assay [2] (at 50.0 µM). Besides, the growth inhibition in assay [3] (setting [7]) is -43%; in assay [3] (setting [8]) it was 88% (active); in assay [3] (at 50.0 µM), 82% (active); in assay [4] (setting [7]) it was -50%; in assay [4] (setting [8]) it was 78% (active); in assay [4] (at 50.0 µM) it was 79.8% (active). Also, the growth inhibition was -65% in assay [5] (setting [7]); 83% (active) in assay [5] (setting [8]); 79.2% (active) in assay [5] (at 50.0 µM); -105% in assay [6] (setting [7]); 90% (active) in assay [6] (setting [8]); 95.6% (active) in assay [6] (at 50.0 µM).
